Data as given in PubChem BioAssay (NCATS).
Records with an inconclusive call do not appear. Entries that show only a call come without a potency. Active and inactive are the calls of the source. Calls come from the whole dose curve; as a rule, active = well fitted inhibition curve with a large enough effect; inconclusive = small, poorly fitted or top-dose-only effect; inactive = flat fitted curve, though single readings scatter.

Biological target: Voltage-gated inwardly rectifying potassium channel KCNH2 (Homo sapiens) (UniProt Q12809)
Assay: qHTS Assay for Small Molecule Inhibitors of the Human hERG Channel Activity (AID 588834);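 note: lower thallium flux fluorescence means stronger hERG block; nearly all actives have a fitted effect of over 50% in size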
Settings: U2OS BacMam hERG, FluxOR thallium flux fluorescence; series mostly up to 46.1 µM
Summary of the method: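 Cells were infected with hERG-BacMam virus for 4 hrs at room temperature, grown overnight, then seeded at 2000/well. After dye loading and roughly 10 min compound treatment, thallium influx was triggered and fluorescence recorded.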
Potency is the fitted concentration of half-maximal effect.

Voltage-gated inwardly rectifying potassium channel KCNH2 (Homo sapiens), sequence (Q12809 whole entry, looked up): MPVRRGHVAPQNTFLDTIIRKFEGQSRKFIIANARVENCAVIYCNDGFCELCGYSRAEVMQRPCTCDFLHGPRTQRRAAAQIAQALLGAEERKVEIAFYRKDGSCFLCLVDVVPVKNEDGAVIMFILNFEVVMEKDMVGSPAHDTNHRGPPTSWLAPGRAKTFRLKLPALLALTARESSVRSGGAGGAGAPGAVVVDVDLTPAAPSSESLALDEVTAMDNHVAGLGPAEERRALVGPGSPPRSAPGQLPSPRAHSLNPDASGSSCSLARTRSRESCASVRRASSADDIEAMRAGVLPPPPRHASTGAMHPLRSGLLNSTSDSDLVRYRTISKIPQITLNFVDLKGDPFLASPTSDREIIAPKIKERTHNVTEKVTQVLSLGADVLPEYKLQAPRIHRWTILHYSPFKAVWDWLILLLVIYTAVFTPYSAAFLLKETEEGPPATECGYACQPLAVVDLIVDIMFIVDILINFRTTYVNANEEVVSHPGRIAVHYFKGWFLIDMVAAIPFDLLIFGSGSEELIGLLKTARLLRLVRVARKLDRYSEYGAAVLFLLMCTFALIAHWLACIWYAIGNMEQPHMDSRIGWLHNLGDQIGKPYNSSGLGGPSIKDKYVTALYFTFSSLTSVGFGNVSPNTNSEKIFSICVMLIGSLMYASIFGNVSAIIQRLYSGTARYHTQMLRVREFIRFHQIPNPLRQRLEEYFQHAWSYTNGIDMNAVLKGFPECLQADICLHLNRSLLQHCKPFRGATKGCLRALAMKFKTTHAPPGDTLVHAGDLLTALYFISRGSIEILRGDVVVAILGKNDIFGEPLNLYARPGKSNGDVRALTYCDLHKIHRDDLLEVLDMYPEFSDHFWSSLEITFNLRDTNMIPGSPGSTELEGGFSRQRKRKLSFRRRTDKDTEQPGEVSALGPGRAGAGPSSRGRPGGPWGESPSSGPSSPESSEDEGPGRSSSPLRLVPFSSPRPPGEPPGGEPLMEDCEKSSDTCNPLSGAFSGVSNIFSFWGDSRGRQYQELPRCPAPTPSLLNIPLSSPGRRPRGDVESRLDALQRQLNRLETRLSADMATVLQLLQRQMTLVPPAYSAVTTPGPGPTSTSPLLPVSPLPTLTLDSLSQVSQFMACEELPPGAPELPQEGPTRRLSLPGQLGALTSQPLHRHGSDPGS

Compound	Potency
O=C(CCCN1CCN2CCCC2C1)c1ccc(F)cc1 (stereo not given)	inactive
CN(C)C(=O)CCSC(SCCC(=O)O)c1cccc(/C=C/c2ccc3ccc(Cl)cc3n2)c1 (stereo not given)	inactive
COc1ccc2c(c1)OC(C)(C)C(c1ccccc1)C2c1ccc(OCCN2CCCC2)cc1 (stereo not given)	10 µM (active)
OC[C@@H](O)C(O)[C@H](O)CO	inactive
CC(=O)NCCCS(=O)(=O)O	inactive
